This is a sample that favours compounds with a hit; in the whole collection about 0.4% have one here.
UDG counterscr – UDG inhibition counter-screen; FRET deamination/UDG coupled assay, UDG read, 4 h; 91,000 tested, 0.14% active; AID 1347430; Potency, µM (titrated, usually from 115 µM), without a hit: at the highest dose activity change, negative = inhibition, usual class: inhibitors; further: nearly all actives have a fitted effect of over 65% in size
AID inhibitor – inhibitors of human activation induced cytidine deaminase; AID deamination FRET fluorescence, UDG-coupled, 4 h; Potency, µM (series often up to 115 µM), most hits filed as inhibitors; 91,000 tested, 0.32% active; further: nearly all actives have a fitted effect of over 25% in size
Target sequence (Q9GZX7 whole entry, looked up): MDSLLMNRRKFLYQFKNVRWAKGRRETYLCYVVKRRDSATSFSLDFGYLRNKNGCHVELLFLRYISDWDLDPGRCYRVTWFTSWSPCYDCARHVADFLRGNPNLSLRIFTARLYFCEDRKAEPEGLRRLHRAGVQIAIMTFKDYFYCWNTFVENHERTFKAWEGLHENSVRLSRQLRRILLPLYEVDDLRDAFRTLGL
* hit, by the source's call; i = inactive; u = inconclusive; ! = not confirmed by another sample; [ ] = remark or other dose. The call rests on the fitted dose curve; in most records, active means well fitted curve in the direction sought with a large enough effect; inconclusive means small, poorly fitted or top-dose-only effect, or another doubt; inactive means no such curve, though single readings can be large; an effect the other way counts as inactive or inconclusive. On the % scale 0 is the no-effect control and ±100 the full control effect; potency means the concentration at half of the fitted maximal effect.

SMILES	UDG counterscr	AID inhibitor
Cn1c(-c2ccc(F)cc2)cc2ccccc21	0%	i
COc1cc(C2CC(=O)Nc3nc(N4CCCCC4)sc32)ccc1OCC(N)=O (centres undefined)	-17%	22µM*
CCN(CC)C(=O)c1sc2c(c1C)c(=O)n(-c1ccc(C)c(C)c1)c(=O)n2Cc1cc(=O)n2ccccc2n1	-12%	i
COc1ccc(Cl)cc1NC(=O)C1CCN(c2nccnc2Oc2ccccc2C)CC1	89µM*	i
COC(=O)C(C)N1C(=O)S/C(=C/c2ccc(C)cc2)C1=O (centres undefined)	-3%	i
Cc1ccccc1COC(=O)/C=C/c1ccc2ccccc2n1	5%	i
Cc1ccc(N(Cc2cccs2)C(=O)COc2cccc(C)c2)cc1	1%	u
COc1ccc(CNC(=O)c2ccc(-c3nc(CS(=O)c4ccc(C)cc4)c(C)o3)cc2)cc1 (centres undefined)	89µM*	u
CC(C)(C)OC(=O)N1CCC(c2c(C(=O)N3CCC(c4ccccc4)C3)cnn2-c2ccc(Cl)cc2)CC1 (centres undefined)	u	40µM*
Cc1ccc(C(=O)N2CCN(Cc3ncc(C(C)(C)C)o3)CC2)cc1	-1%	i
CCN(CC)S(=O)(=O)NCc1ccnc(N2CCN(c3ccc(F)cc3)CC2)c1	4%	i
Cn1c(=O)c2c(-c3ccc(Cl)cc3)n(CCc3ccccc3)cc2n(C)c1=O	-18%	u
Clc1ccccc1-c1nc(N2CCCCC2)c2ccccc2n1	-5%	i
Cc1cccc(NC(=O)CN(C)S(=O)(=O)c2ccc3c(c2)c(=O)n(C)c(=O)n3C)c1	-5%	i
Cc1ccc(Cl)cc1N1CCN(C(=O)c2cc3ccc4cccnc4c3[nH]2)CC1	-12%	22µM*
Cn1nc(CC(=O)Nc2ccc(S(=O)(=O)N3CCCCCC3)cc2)c2ccccc2c1=O	-4%	i
C=CCSc1nnc(NC(=O)c2cc(=O)c3ccc(Br)cc3o2)s1	5%	i
COc1ccc(NC(=O)C2CCC2)c2cccnc12	1%	i
COc1ccccc1C(=O)Oc1c(Sc2ccccc2)c(C)nn1-c1ccccc1	u	45µM*
NNc1ccc(S(=O)(=O)c2ccc(NN)cc2)cc1	-17%	i
CC(C)(C)c1ccc(S(=O)(=O)N2CCC(c3ccncc3)CC2)cc1	-8%	u
CC(C)N(CCNC(=O)C(c1ccccc1)c1ccccc1)C(C)C	-1%	i
COc1ccc(CCN2CCC(CNC(=O)c3cnn(-c4ccccc4)c3C3CCN(C(=O)OC(C)(C)C)CC3)CC2)cc1	43%	u
CC(C)CC(NC(=O)c1ccc(-c2ccccc2)cc1)C(=O)O (centres undefined)	1%	i
CCC(=O)Oc1c(Sc2ccc(Cl)cc2)c(C)nn1C(C)(C)C	79µM*	i
SMILES	UDG counterscr	AID inhibitor
CC(C)C(=O)Nc1ccc(Br)c(Cl)c1	1%	i
CCC(CC)NCc1cccc(Oc2ccccc2)c1	-3%	i
CCOc1ccc(NC(=O)CN(C)S(=O)(=O)c2ccc3c(c2)c(=O)n(C)c(=O)n3C)cc1	-12%	22µM*
N#C/C(=C\c1ccc(-c2ccc(Cl)c(C(=O)O)c2)o1)c1nc2ccccc2[nH]1	-2%	28µM*
CCc1cccc(NC(=O)c2c(C)oc3ncnc(N4CCCCC4)c23)c1	89µM*	i
CCc1ccc(NC(=O)c2oc3c(c2C)-c2[nH]ncc2CC3)cc1	-17%[57.5 µM]	u
Cc1c(CC(=O)O)c(=O)oc2cc(OCc3ccccc3F)ccc12	1%	i
C=CCn1cnnc1SCc1cc(=O)oc2cc(C)c(C(C)C)cc12	5%	i
Brc1c(Br)c(Br)c2[nH]cnc2c1Br	-5%	i
CNc1oc(-c2ccc(Cl)cc2)nc1S(=O)(=O)c1ccc2c(c1)OCCO2	2%	i
CCc1ccc(-c2nc3c(c(SCc4ccccc4)n2)Cc2c(CO)cnc(C)c2O3)cc1	-7%	i
CC1CCCN(C(=O)COc2ccccc2-c2noc(-c3ccc(Cl)cc3)n2)C1 (centres undefined)	-1%	i
Oc1ccc(N=Cc2ccc3ccccc3c2)cc1	u	14µM*
Cc1cccc(NC(=O)c2c(NC(=O)C(F)(F)F)sc3c2CCCCC3)c1	-9%	79µM*
Cc1ccc(C)c(N2CCN(CCCNC(=O)c3ccc4nc(N5CCC(C)CC5)sc4c3)CC2)c1	u	32µM*
O=C(O)c1cccc(NC(=O)c2cccc(S(=O)(=O)Nc3cccc(C(=O)O)c3)c2)c1	-7%	i
CC(C)(C)C1CCc2c(sc(NC(=O)c3ccccc3F)c2C(=O)NCc2ccco2)C1 (centres undefined)	-12%	11µM*
Cc1ccc(N2CCN(C(=O)c3c4c(nc5ccccc35)C(=O)N(C3CCCCC3)C4)CC2)c(C)c1	2%	u
COC(=O)C1CCN(S(=O)(=O)c2cc3c4c(c2)CC(=O)N4CCC3)CC1	0%	i
COc1ccc(OC)c(/C=C(\C#N)c2nc3ccccc3c(=O)[nH]2)c1	48%	79µM*
CCC1=Nc2cc(C(=O)N3CCC(C)CC3)ccc2Sc2ccc(C)cc21	-13%	32µM*
Cc1cc(C(=O)OCc2cccnc2)c2ccccc2n1	5%	i
CCN(CCCNC(=O)c1cc2c(Cl)nc3ccccc3c2s1)Cc1ccccc1	-19%	u
CCOC(=O)c1c(C)oc2nc(C)nc(NCc3ccc(Cl)cc3)c12	8%	i
Cc1ccc(Cl)cc1NC(=O)Nc1cn(CC(C)C)c(=O)c2ccccc12	0%	79µM*
SMILES	UDG counterscr	AID inhibitor
O=C(CSc1nccn1-c1ccc(Cl)cc1)Nc1ccc(Cl)c(Cl)c1	-5%	i
CN(C(=O)CCc1nc2ccccc2c(=O)[nH]1)C1CCCC1	-20%	i
C=CCOc1ccccc1NC(=O)Cc1ccccc1	-8%	i
Cn1nc(-c2ccc(N3CCOCC3)c(NC(=O)COc3ccccc3)c2)c2ccccc2c1=O	89µM*	u
CCN1c2cc(C)ccc2-n2cccc2C12CCN(C(=O)Nc1cc(OC)c(OC)c(OC)c1)CC2	89µM*	u
O=C(O)c1cc(-n2c(/C=C\c3ccc(F)cc3)nc3ccccc3c2=O)ccc1Cl	89µM*	u
Oc1ccc(NCc2ccccc2OCc2ccccc2F)cc1	-8%	20µM*
Clc1ccc(N=Cc2ccc3ccccc3c2)cc1Cl	5%	i
Cc1ccc(-n2c(SCc3nc(-c4ccccc4C)no3)nnc2-c2ccncc2)cc1C	u	32µM*
CCC(Sc1nc2c(sc3ccccc32)c(=O)n1CCc1ccccc1)C(=O)N(CC)CC (centres undefined)	9%	i
Cc1ccc(NC(=O)c2c(C)nc3sc(C(=O)Nc4ccc(F)cc4)c(N)c3c2-c2ccc(Cl)cc2)c(C)c1	89µM*	32µM*
CCn1cc(C(=O)NCCc2ccc(OC)c(OC)c2)c(=O)c2cc(S(=O)(=O)N(C)C3CCCCC3)ccc21	-23%	16µM*
CCCOc1ccc(-c2cc(C(F)(F)F)c(C#N)c(SCCC(=O)O)n2)cc1	-21%	79µM*

Assay outcomes as filed in PubChem BioAssay.
